Columns and labels:
Experiment in all cases: log2 ratio of Biotin-Ahx-Ub-VS probe labelling (fragment/DMSO); higher = less target engagement (more negative = stronger competition), active = hit call of the paper (q ≤ 0.05, log2 ratio ≤ -1)
Settings in all cases: compound concentration: 200 uM; treatment time: 3 h
OTUD6B = target: T1, OTUD6B (UniProt Q8N6M0)
T1 sequence (whole entry): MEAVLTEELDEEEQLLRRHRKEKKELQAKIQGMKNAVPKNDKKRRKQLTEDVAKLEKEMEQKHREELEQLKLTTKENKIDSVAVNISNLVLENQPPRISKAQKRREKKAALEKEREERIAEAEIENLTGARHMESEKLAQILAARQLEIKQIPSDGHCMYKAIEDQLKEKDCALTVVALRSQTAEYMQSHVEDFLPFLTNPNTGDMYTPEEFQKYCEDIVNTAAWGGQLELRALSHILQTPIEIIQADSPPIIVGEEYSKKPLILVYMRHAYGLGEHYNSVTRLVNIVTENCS
How it was run: (§1)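 Fragment (200 µM) or vehicle was incubated for 3 h with triplicate HEK293T lysate samples of 495 µg, which were then treated with Biotin-Ahx-Ub-VS at 0.5 µM final for 1 h. Labelled DUBs were enriched on NeutrAvidin, digested with LysC and trypsin, and analysed by diaPASEF LC-MS/MS. Values are average log2 fragment/vehicle ratios from an unpaired t-test on global-median-normalised Spectronaut label-free quantities, using proteins with ≥2 unique peptides.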

OTUD7B = target: T2, OTUD7B (UniProt Q6GQQ9)
T2 sequence (whole entry): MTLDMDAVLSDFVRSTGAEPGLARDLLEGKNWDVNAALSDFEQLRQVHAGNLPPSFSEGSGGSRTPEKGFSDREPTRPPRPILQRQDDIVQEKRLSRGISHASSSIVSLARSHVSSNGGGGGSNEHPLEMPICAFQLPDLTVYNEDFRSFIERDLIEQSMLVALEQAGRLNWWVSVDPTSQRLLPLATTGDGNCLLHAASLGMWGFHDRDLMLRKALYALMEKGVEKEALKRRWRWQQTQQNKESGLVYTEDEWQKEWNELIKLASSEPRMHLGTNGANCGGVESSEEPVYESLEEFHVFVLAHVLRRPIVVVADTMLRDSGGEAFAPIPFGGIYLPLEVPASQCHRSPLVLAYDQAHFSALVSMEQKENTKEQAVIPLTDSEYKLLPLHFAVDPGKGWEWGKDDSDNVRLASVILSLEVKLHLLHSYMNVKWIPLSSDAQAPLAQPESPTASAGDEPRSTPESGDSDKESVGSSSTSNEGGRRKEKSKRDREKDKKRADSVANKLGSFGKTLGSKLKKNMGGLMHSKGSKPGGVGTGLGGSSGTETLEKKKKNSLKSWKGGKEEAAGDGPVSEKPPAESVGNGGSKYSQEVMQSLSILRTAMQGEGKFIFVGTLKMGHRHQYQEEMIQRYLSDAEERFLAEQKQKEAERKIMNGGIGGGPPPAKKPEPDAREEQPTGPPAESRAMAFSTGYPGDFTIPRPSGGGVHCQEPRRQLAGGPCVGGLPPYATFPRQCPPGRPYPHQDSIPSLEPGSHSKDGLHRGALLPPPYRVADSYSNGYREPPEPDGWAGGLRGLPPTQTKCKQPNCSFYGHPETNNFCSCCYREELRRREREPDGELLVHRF
How it was run: as §1

PRPF8 = PRPF8 (UniProt Q6P2Q9)
How it was run: as §1

PSMD7 = target: T3, PSMD7 (UniProt P51665)
T3 sequence (whole entry): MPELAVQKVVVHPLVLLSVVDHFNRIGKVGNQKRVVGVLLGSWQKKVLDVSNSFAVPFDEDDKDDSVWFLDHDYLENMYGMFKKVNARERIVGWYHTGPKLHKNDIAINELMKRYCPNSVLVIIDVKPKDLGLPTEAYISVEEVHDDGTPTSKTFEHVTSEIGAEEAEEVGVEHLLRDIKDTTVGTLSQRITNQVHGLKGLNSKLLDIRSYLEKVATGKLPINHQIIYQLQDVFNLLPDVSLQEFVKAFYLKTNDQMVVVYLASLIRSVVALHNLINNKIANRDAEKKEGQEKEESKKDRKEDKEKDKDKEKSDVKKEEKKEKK
How it was run: as §1

UCHL1 = UCHL1 (UniProt P09936)
UCHL1, sequence (P09936 whole entry, looked up): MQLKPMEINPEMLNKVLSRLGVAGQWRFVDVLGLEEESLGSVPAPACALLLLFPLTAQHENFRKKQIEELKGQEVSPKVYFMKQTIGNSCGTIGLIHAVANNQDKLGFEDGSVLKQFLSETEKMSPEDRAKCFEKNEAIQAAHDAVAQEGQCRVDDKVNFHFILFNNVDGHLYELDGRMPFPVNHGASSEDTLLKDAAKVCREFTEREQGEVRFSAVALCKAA
How it was run: as §1

UCHL3 = target: T4, UCHL3 (UniProt P15374)
T4 sequence (whole entry): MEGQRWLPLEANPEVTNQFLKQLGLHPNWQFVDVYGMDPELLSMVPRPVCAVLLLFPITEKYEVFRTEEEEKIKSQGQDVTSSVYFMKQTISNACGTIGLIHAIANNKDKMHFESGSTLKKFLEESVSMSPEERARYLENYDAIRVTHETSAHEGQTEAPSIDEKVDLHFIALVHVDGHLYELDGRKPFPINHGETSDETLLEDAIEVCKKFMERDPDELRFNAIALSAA
How it was run: as §1

UCHL5 = target: T5, UCHL5 (UniProt Q9Y5K5)
T5 sequence (whole entry): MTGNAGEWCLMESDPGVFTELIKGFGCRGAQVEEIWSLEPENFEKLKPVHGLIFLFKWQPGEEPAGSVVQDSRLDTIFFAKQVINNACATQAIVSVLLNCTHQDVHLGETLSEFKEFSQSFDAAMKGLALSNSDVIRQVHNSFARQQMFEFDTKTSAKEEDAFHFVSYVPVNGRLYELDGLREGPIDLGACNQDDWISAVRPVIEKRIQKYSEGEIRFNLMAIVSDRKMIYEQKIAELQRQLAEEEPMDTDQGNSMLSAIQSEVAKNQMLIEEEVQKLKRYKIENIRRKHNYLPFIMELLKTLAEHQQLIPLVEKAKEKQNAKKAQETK
How it was run: as §1

USP10 = USP10 (UniProt Q14694)
USP10, sequence (Q14694 whole entry): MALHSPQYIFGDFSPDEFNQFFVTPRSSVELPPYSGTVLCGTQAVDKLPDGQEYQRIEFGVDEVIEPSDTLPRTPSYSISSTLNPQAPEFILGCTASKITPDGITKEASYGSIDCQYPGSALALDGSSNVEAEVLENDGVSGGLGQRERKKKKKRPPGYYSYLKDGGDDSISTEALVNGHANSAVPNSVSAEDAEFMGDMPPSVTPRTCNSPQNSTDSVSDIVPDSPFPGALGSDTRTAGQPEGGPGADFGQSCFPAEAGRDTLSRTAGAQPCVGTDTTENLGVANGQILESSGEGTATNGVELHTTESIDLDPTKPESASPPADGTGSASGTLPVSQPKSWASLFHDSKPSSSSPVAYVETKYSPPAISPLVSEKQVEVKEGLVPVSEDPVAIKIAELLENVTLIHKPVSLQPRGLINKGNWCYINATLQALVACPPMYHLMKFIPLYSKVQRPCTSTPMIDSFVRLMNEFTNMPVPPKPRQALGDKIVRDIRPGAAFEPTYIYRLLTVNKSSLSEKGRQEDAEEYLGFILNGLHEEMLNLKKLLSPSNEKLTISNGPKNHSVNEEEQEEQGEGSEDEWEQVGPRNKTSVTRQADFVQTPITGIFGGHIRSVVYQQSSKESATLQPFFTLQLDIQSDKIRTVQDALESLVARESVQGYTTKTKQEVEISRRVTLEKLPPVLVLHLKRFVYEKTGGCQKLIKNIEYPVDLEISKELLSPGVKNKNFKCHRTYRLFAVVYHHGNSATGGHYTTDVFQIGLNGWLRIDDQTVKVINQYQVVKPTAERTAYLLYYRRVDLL
How it was run: as §1

USP15 = target: T6, USP15 (UniProt Q9Y4E8)
T6 sequence (whole entry): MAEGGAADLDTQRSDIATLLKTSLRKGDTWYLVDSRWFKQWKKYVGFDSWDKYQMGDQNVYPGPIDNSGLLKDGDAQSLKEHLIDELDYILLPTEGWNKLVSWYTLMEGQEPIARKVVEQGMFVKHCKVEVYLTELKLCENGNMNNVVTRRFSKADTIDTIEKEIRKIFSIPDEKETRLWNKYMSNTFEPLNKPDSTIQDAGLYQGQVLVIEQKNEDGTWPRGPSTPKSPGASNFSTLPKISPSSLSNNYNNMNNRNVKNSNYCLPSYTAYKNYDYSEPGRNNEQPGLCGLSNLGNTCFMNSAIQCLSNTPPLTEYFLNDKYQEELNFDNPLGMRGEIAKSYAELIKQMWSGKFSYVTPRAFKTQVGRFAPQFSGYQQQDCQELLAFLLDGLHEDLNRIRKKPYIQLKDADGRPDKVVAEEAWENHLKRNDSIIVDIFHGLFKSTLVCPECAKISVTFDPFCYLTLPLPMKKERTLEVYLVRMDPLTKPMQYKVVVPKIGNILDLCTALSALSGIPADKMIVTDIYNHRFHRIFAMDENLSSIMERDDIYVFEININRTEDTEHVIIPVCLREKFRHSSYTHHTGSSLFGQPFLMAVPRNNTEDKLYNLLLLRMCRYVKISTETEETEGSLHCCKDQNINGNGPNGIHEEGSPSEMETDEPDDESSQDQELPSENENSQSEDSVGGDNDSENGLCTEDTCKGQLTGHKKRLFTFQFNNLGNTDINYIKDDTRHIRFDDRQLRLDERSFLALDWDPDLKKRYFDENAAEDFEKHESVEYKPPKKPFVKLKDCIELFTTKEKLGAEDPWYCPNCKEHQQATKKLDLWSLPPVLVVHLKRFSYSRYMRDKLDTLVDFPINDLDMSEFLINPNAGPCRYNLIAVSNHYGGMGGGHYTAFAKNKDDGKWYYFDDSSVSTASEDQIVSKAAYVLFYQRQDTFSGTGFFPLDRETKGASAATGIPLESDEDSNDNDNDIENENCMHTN
How it was run: as §1

USP16 = USP16 (UniProt Q9Y5T5)
USP16, sequence (Q9Y5T5 whole entry, looked up): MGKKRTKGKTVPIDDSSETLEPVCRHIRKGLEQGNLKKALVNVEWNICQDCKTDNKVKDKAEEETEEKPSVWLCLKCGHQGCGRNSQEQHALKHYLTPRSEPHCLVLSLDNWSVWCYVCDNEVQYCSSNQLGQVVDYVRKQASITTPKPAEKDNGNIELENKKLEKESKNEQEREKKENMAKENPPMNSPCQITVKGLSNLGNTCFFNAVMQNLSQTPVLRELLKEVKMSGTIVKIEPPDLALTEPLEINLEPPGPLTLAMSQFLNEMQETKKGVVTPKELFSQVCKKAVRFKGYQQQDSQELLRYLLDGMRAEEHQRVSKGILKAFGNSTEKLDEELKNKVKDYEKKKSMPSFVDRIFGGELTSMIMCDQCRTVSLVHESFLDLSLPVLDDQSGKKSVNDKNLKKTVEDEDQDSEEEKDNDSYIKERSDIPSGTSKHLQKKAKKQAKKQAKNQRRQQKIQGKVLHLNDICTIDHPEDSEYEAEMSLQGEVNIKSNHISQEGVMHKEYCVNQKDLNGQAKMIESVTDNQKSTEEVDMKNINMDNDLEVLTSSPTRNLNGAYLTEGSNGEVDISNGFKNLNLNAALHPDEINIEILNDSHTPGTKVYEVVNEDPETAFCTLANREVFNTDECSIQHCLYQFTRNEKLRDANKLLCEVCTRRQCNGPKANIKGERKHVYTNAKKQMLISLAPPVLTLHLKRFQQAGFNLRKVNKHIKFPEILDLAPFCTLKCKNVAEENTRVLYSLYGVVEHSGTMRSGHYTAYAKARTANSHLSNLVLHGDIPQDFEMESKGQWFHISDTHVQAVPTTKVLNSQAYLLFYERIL
How it was run: as §1

Measured: log2 ratio of Biotin-Ahx-Ub-VS probe labelling

O=C(CCl)Nc1cc(Cl)ccc1-n1cncn1
active: OTUD6B -1.04 | OTUD7B -2.08 | UCHL1 -1.89 | UCHL5 -1.18 | USP15 -1.26
inactive: PRPF8 -0.132 | PSMD7 -0.143 | UCHL3 -0.609 | USP10 -0.141 | USP16 0.0892

Source: the supplement of paper PMC11732987, “Enantioselective OTUD7B fragment discovery through chemoproteomics screening and high-throughput optimisation” (Communications Chemistry, 2025)
